This note sets out measurements from PubChem BioAssay (EPA / NIEHS).

Read-out in assay [1]: Human Leukocyte Antigen - DR isotype (HLADR), HLA-DRA (gene 3122)
Put plainly: BSK_BE3C_HLADR: BioMAP Diversity Plus: BE3C Assay for Human Leukocyte Antigen - DR isotype (HLADR) Biomarker Activity (AID 2283032). To be noted: primary human bronchial epithelial cells; actives raise or lower the signal. Summed up: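 Chemicals are dosed onto BE3C bronchial epithelial cultures of human origin and left 24 h. HLA-DR is then measured by ELISA, and the endpoint is fitted in both directions using DMSO as the activity baseline.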

Read-out in assay [2]: Vascular cell adhesion molecule 1 (VCAM1), VCAM1 (gene 7412)
Put plainly: BSK_4H_VCAM1: BioMAP Diversity Plus: 4H Assay for Vascular cell adhesion molecule 1 (VCAM1) Biomarker Activity (AID 2283033).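 On outcome: cell-surface VCAM-1 protein measured by ELISA.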 The conditions noted are these: primary human endothelial cells (HUVEC); actives raise or lower the signal. The gist of the method:
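Chemicals are added to primary human umbilical vein endothelial cells. After 24 h, VCAM-1 levels are measured by ELISA. Values come from bidirectional fitting referenced to DMSO.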

Read-out in assay [3]: Interferon-gamma inducible Protein 10 (IP10), CXCL10 (gene 3627)
Put plainly: BSK_BE3C_IP10: BioMAP Diversity Plus: BE3C Assay for Interferon-gamma inducible Protein 10 (IP10) Biomarker Activity (AID 2283034). To be noted: primary human bronchial epithelial cells; actives raise or lower the signal. The gist of the method:
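IP-10 quantified by ELISA serves as the endpoint. Cells: primary human bronchial epithelium, read 24 h after compound addition. Activity is derived by bidirectional fitting with DMSO as negative control.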

Read-out in assay [4]: Monokine induced gamma interferon (MIG), CXCL9 (gene 4283)
Put plainly: BSK_BE3C_MIG: BioMAP Diversity Plus: BE3C Assay for Monokine induced gamma interferon (MIG) Biomarker Activity (AID 2283035).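 On outcome: MIG protein measured by ELISA in BE3C cultures after 24 h of dosing.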 The conditions noted are these: primary human bronchial epithelial cells; actives raise or lower the signal. The gist of the method: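 Dose cells (human primary bronchial epithelial), incubate 24 h, quantify MIG by ELISA, then fit concentration–response in both directions relative to DMSO control.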

Read-out in assay [5]: urokinase plasminogen activator (uPA), PLAU (gene 5328)
Put plainly: BSK_BE3C_uPA: BioMAP Diversity Plus: BE3C Assay for urokinase plasminogen activator (uPA) Biomarker Activity (AID 2283038).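 On outcome: uPA protein level quantified by ELISA in cell cultures; uPA read one day after compound addition.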 To be noted: primary human bronchial epithelial cells; actives raise or lower the signal. The gist of the method: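 Using confluent primary human lung bronchial epithelial cultures, we dosed chemicals, waited 24 h, then ran a uPA ELISA, fitting bidirectionally against DMSO.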

Read-out in assay [6]: Urokinase-type plasminogen activator receptor (uPAR), PLAUR (gene 5329)
Put plainly: BSK_BE3C_uPAR: BioMAP Diversity Plus: BE3C Assay for Urokinase-type plasminogen activator receptor (uPAR) Biomarker Activity (AID 2283039).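 On outcome: uPAR protein level measured by ELISA on the cells; cells exposed to compound for one day before measurement.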 The conditions noted are these: primary human bronchial epithelial cells; actives raise or lower the signal. Summed up: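 Steps: dose human primary bronchial epithelial cells, incubate 24 h, measure uPAR by ELISA, then fit gain- or loss-of-signal response bidirectionally relative to DMSO.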

Read-out in assay [7]: Interleukin-6 (IL6), IL6 (gene 3569)
Put plainly: BSK_CASM3C_IL6: BioMAP Diversity Plus: CASM3C Assay for Interleukin-6 (IL6) Biomarker Activity for (AID 2283040). The conditions noted are these: primary human coronary artery smooth muscle cells; actives raise or lower the signal.

Read-out in assay [8]: Transforming growth factor beta 1 (TGFb1), TGFB1 (gene 7040)
Put plainly: BSK_BE3C_TGFb1: BioMAP Diversity Plus: BE3C Assay for Transforming growth factor beta 1 (TGFb1) Biomarker Activity (AID 2283036;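 on outcome: TGF-b1 protein level measured by ELISA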). To be noted: primary human bronchial epithelial cells; actives raise or lower the signal. The gist of the method: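 Bronchial epithelial primary cells are treated with test chemical, then TGF-b1 is quantified by ELISA after 24 hours. Values derive from bidirectional fitting against DMSO, with cytotoxicity checked by SRB staining in parallel cultures.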

Read-out in assay [9]: Plasminogen activator inhibitor-1 (PAI1), SERPINE1 (gene 5054)
Put plainly: BSK_BE3C_PAI1: BioMAP Diversity Plus: BE3C Assay for Plasminogen activator inhibitor-1 (PAI1) Biomarker Activity (AID 2283037). To be noted: primary human bronchial epithelial cells; actives raise or lower the signal. The gist of the method:
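Values derive from bidirectional fitting against DMSO baseline of PAI-1 levels, measured by ELISA in human bronchial epithelial cells 24 h after compound addition.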

Several values for one entry are separate records, joined by “and”; a condition that tells them apart may be missing. Equal entries are not always repeated. Some structures have more than one record in an assay (separate samples or runs), and their calls can disagree. Activity calls are given as the source filed them. How the source made its calls: active means hit-call score of the fitted dose curve at least 0.9, where 1 is the maximum; inactive means score below 0.9.

Take `OCC(O)CC(F)(F)C(F)(F)C(F)(F)C(F)(F)C(F)(F)C(F)(F)C(F)(F)C(F)(F)F` (centres undefined): the outcome in assay [1], in [2], in [3], in assay [4], in assay [5] and in assay [6] was inactive. The result in assay [7] was inactive.
On to `CCN(CC)c1ccc(N=Nc2ccccc2)cc1`, for which the outcome in assay [1], in [4], in assay [5], in assay [6] and in assay [7] was inactive. The figures for the AC50 in assay [2], in assay [3] and in [8] were 16.9 µM (active), 10.2 µM (active) and 20 µM (active), respectively.
Take `NC(=O)C(F)(F)C(F)(F)C(F)(F)F`: the outcome in assay [1], in assay [2], in assay [3], in assay [4], in assay [5] and in assay [6] was inactive. In assay [7], the outcome was inactive.
Take `FC(F)(F)C(F)(F)C(F)(F)C(F)(F)C(F)(F)C(F)(F)CC[Si](Cl)(Cl)Cl`: the result in assay [1], in [2], in assay [3], in assay [4], in [9] and in assay [5] was inactive. Besides, the outcome in assay [6] and in assay [7] was inactive.
Turning to `C=CC(=O)OCC(F)(F)C(F)(F)C(F)(F)C(F)(F)C(F)(F)C(F)(F)C(F)(F)C(F)F`, the result in [1], in [2], in [3], in [4], in [9] and in assay [5] was inactive. Moreover, the result in assay [6] and in [7] was inactive.
In the case of `FC(F)(F)C(F)(F)C(F)(F)CC1CO1` (centres undefined), the outcome in assay [1], in assay [2], in assay [3], in assay [4], in [5] and in assay [6] was inactive. Also, the result in assay [7] was inactive.
Take `O=C(Cl)C(F)(F)C(F)(F)C(F)(F)C(F)(F)C(F)(F)C(F)(F)F`: the outcome in [1], in assay [2], in assay [3], in [4], in assay [5] and in assay [6] was inactive. Moreover, the outcome in assay [7] was inactive.
For the molecule `CCOC(=O)CC(=O)C(F)(F)C(F)(F)F`, the outcome in assay [1], in assay [2], in assay [3], in [4], in [9] and in [5] was inactive. For the same molecule, the outcome in [6] and in [7] was inactive.
Take `CCOC(C=C(C)CCC=C(C)C)OCC`: the outcome in assay [1], in [3], in assay [4], in assay [8], in [5] and in assay [6] was inactive. The figures for the AC50 in assay [2] and in assay [7] were 31.5 µM (active) and 20 µM (active), respectively.
On to `OCC(F)(F)C(F)(F)C(F)(F)C(F)(F)C(F)(F)C(F)(F)CO`, for which the outcome in assay [1], in [2], in assay [3], in assay [4], in [9] and in [5] was inactive. Besides, the outcome in assay [6] and in assay [7] was inactive.
On to `O=C(O)CCC(F)(F)C(F)(F)C(F)(F)F`, for which the result in assay [1], in assay [2], in assay [3], in assay [4], in assay [5] and in assay [6] was inactive. The result in assay [7] was inactive.
As for `Cc1cnccn1`, the result in assay [1], in assay [2], in assay [3], in assay [4], in assay [8] and in [5] was inactive. Also, the outcome in [6] and in [7] was inactive.
On to `O=S(=O)(Cl)C(F)(F)C(F)(F)C(F)(F)C(F)(F)C(F)(F)C(F)(F)C(F)(F)C(F)(F)F`, for which the AC50 is 44.8 µM (active) and 46.8 µM (active) in assay [1]; 40.2 µM (active) and 37 µM (active) in assay [3]; 55.8 µM (active) and 53.6 µM (active) in assay [4]; 45.8 µM (active) and 47.4 µM (active) in [9]; 55.2 µM (active) in [5]; 51.7 µM (active) and 51.6 µM (active) in assay [6]. In addition, the result in [2], in assay [5] and in assay [7] was inactive.
`OCCCC(F)(F)C(F)(F)C(F)(F)C(F)(F)C(F)(F)C(F)(F)C(F)(F)C(F)(F)F`: the AC50 in assay [1] is 44.6 µM (active) and 49.9 µM (active); in assay [2], 31.2 µM (active) and 45.1 µM (active); in [3], 32.3 µM (active) and 37.7 µM (active); in assay [4] it was 56.5 µM (active) and 53.4 µM (active); in [9] it was 37.8 µM (active) and 30.3 µM (active); in [5], 55.2 µM (active). Moreover, in [6], the AC50 was 49.4 µM (active) and 54.6 µM (active). In addition, the outcome in assay [7] was inactive.
On to `Nc1cc([N+](=O)[O-])cc(Cl)c1O`, for which the result in [1], in [2], in assay [4], in assay [8], in [9] and in [5] was inactive. Moreover, the result in assay [6] and in assay [7] was inactive. Moreover, the AC50 in assay [3] was 3.97 µM (active).
Regarding `O=C(F)C1(F)C(F)(F)C(F)(F)C(F)(F)C(F)(F)C1(F)F`, the result in assay [1], in assay [2], in assay [3], in assay [4], in [9] and in assay [5] was inactive. In addition, the result in assay [6] and in assay [7] was inactive.
For `O=C1C=CC(=O)N1c1ccc(Cc2ccc(N3C(=O)C=CC3=O)cc2)cc1`, the AC50 is 2.8 µM (active) in assay [1]; 9.59 µM (active) in assay [2]; 2.6 µM (active) in [3]; 6.3 µM (active) in [4]; 1.6 µM (active) in [8]; 3.54 µM (active) in assay [9]. In addition, the AC50 was 2.62 µM (active) in assay [5], 3.31 µM (active) in assay [6] and 9.64 µM (active) in [7].
